This note sets out measurements from PubChem BioAssay (NCI).

Compounds without any hit were thinned out: in the full panel of roughly 83,000, 20% have a hit.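 How to read the values: 0–100, growth inhibition (40 = 60% inhibited); 0, no net growth; -100 to 0, cell death (-40 = 40% of starting cells died; -100 = all dead).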 Values without a mark were called inactive. Calls of active or inactive are those of the source. The calls were made as follows: active = growth percent below 10; inactive = the rest.

Holding throughout (test): NCI-60 one-dose screen, 48 h (100 = growth as untreated, 0 = no growth, -100 = all killed)
What all share (conditions): 10 µM unless noted

The test system of experiment [1] is DU-145 prostate.
Experiment [2] deals with K-562 leukemia.
For experiment [3], the system named is MALME-3M melanoma.
The subject of experiment [4] is RXF 393 renal.
The test system of experiment [5] is SF-268 CNS.
For experiment [6], the system named is SF-295 CNS.
The test system of experiment [7] is SF-539 CNS.
In experiment [8] the test system is UACC-257 melanoma.
In experiment [9] the test system is M14 melanoma.
In experiment [10] the test system is MDA-MB-231 breast.

Take `COc1cccc(OC)c1OC(=O)c1ccccc1`: the growth is 119% in experiment [1]; 105% in experiment [2]; 106% in experiment [3]; 109% in experiment [4]; 111% in experiment [5]; 79.5% in experiment [6]. The values for the growth in experiment [7], in [8] and in experiment [9] were 99.1%, 99.5% and 109%, respectively.
Turning to `Cc1ccc(S(=O)(=O)N2C/C(=C\c3cc(F)cc(F)c3)C(=O)/C(=C/c3cc(F)cc(F)c3)C2)cc1`, the growth was -61.3% (active) in experiment [1]; 2.14% (active) in [2]; -62.9% (active) in experiment [3]; -29.7% (active) in [10]; -40.6% (active) in experiment [5]; -39.6% (active) in [7]. The growth in experiment [9] was -50.1% (active).
Take `Cc1ccc(C(=O)Nc2ccccc2N)cc1`: the growth is 73.5% in experiment [1]; 62.5% in experiment [2]; 69.7% in experiment [10]; 84.6% in experiment [4]; 69.6% in experiment [5]; 62.5% in experiment [6]. The growth was 68.1% in experiment [7], 68% in experiment [8] and 77.5% in experiment [9].
Take `O=c1nc(NO)[nH]c(=O)n1Cc1ccc(F)cc1`: the growth in [1] is 114%; in [2], 98.1%; in experiment [3] it was 103%; in [10], 122%; in experiment [5], 104%; in [7], 102%. The growth in experiment [9] was 107%.
Consider `CCN1CCN(C(=S)SCC(=O)Nc2nc3ccc(OC)cc3s2)CC1`, for which the growth in experiment [1] was 106%; in [2] it was 91.8%; in [10], 98%; in experiment [4], 92.5%; in experiment [5], 92.5%; in [6] it was 121%. Also, the figures for the growth in [7], in experiment [8] and in experiment [9] were 109%, 117% and 112%, respectively.
